Experimental findings from PubChem BioAssay (EPA / NIEHS) are described below.

Results filed as inconclusive are left out. Active and inactive are the calls of the source. The calls were made as follows, unless noted: active = hit-call score of the fitted dose curve at least 0.9, where 1 is the maximum; inactive = score below 0.9.

Experiment [1] is described as follows: TOX21_p53_BLA_p2_viability: Viability Assessment in the Tox21 HCT-116 p53 Agonism Beta-lactamase Assay, Phase 2 (AID 2283591; active = hit-call score of the fitted dose curve at least 0.9, where 1 is the maximum;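 also: actives lower the ATP signal meaning cytotoxicity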). The gist of the method:
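Cytotoxicity readout: CellTiter-Glo ATP luminescence, 30 min at room temperature, after the beta-lactamase read. Cells were HCT116 exposed 16 h at 37C to compounds pin-transferred at 217-fold dilution from DMSO stocks.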

In experiment [2] the target is Cellular tumor antigen p53 (Homo sapiens) (UniProt P04637). Put plainly: TOX21_p53_BLA_p3_ratio: Tox21 HCT-116 p53 Agonism Beta-lactamase Assay, Ratio, Phase 3 (AID 2283596; active = hit-call score of the fitted dose curve at least 0.9, where 1 is the maximum). The gist of the method:
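Cells were seeded at 4000/well, rested 5 h at 37C, then dosed with DMSO compound solutions (217-fold dilution) for 16 h. CCF4-AM substrate was loaded for 2 h at room temperature, and the 460/530 nm emission ratio was fitted for gain of signal versus DMSO.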

In experiment [3] the target is CCAAT/enhancer-binding protein beta (Homo sapiens) (UniProt P17676). Nature of the experiment: ATG_C_EBP_CIS: Attagene CIS-FACTORIAL HepG2 Assay for human CCAAT/Enhancer Binding Protein (C/EBP) beta (AID 2282927). As to conditions: HepG2 Attagene cis-factorial transcription factor reporter; actives raise or lower the signal. The gist of the method: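 Endogenous transcription factor activity in human liver HepG2 cells is inferred from induction of a CEBPB-linked reporter mRNA. Exposure lasts 24 h; activity is fitted in both directions relative to DMSO.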
CCAAT/enhancer-binding protein beta (Homo sapiens), sequence (P17676 whole entry, looked up): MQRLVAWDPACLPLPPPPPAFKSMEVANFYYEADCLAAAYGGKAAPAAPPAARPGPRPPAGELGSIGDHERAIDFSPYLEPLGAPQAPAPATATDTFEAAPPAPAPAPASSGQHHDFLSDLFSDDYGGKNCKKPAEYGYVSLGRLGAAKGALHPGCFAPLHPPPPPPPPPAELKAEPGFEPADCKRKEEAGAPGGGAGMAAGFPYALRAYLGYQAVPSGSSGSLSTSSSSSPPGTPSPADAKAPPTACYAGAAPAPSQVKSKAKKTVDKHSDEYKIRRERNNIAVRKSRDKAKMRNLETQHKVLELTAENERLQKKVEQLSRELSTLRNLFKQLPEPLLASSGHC

Experiment [4] can be described thus: ATG_CMV_CIS: Attagene CIS-FACTORIAL HepG2 Assay for human CMV (Internal Marker) (AID 2282928).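 Also: endpoint acts as a background internal control marker rather than a target.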 As to conditions: HepG2 CMV promoter reporter, transcription factor profiling; actives raise or lower the signal. The gist of the method:
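Fluorescence intensity of RT-PCR-derived reporter fragments, resolved by capillary electrophoresis, gives the signal. HepG2 liver cells bearing transfected cis-element reporters were treated 24 h; activity in either direction was fit relative to DMSO-treated controls.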

Experiment [5] in a line: ATG_BRE_CIS: Attagene CIS-FACTORIAL HepG2 Assay for human Bone Morphogenetic Protein (BMP) Response Element (BRE) (AID 2282933). Conditions: HepG2 BMP response element reporter, Attagene transcription factor profiling; actives raise or lower the signal. The method, boiled down:
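Read-out: reporter mRNA induction quantified by RT-PCR and capillary electrophoresis after 24 h chemical exposure of transfected HepG2 cells. Endogenous factor activity on the BMP response element; gain or loss fitted against DMSO baseline.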

Experiment [6] can be described thus: ATG_E_Box_CIS: Attagene CIS-FACTORIAL HepG2 Assay for human Enhancer Box (E-box) (AID 2282936). As to conditions: HepG2 E-box cis-reporter transcription, actives raise or lower the signal. The method, boiled down:
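E-box-driven reporter transcripts measured in transiently transfected HepG2 after 24 h exposure: RNA reverse-transcribed, PCR-amplified, fluorescently labelled, digested and resolved by capillary electrophoresis. Gain or loss relative to DMSO.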

A short description of experiment [7]: ATG_M_19_CIS: Attagene CIS-FACTORIAL HepG2 Assay for M19 Transcription Factor (Internal Marker) (AID 2282939). Conditions: HepG2 Attagene CIS-FACTORIAL M19 internal marker reporter; actives raise or lower the signal. The gist of the method:
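Readout: fluorescent reporter-transcript fragments by capillary electrophoresis after RT-PCR. Human HepG2 liver cells carried transfected MRTU constructs reporting endogenous transcription-factor activity; exposure 24 h. Gain or loss of signal fitted relative to DMSO.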

Experiment [8] is described as follows: ATG_GATA_CIS: Attagene CIS-FACTORIAL HepG2 Assay for human GATA Binding Protein (AID 2282944). Conditions: HepG2 GATA cis-element reporter, Attagene multiplex mRNA; actives raise or lower the signal. The method, boiled down:
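Read-out: fluorescent reporter mRNA fragments resolved by capillary electrophoresis after RT-PCR. Human liver HepG2 cells carried transiently transfected cis-regulated reporter constructs; chemicals incubated 24 h; gain or loss of signal fitted relative to DMSO.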

A short description of experiment [9]: ATG_ISRE_CIS: Attagene CIS-FACTORIAL HepG2 Assay for human Interferon Regulatory Factor 1 (IRF1) binding to an Interferon-Stimulated Response Element (ISRE) (AID 2282948). As to conditions: HepG2 ISRE cis-reporter (Attagene), mRNA transcription readout; actives raise or lower the signal. The method, boiled down: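 Signal reflects induction or loss of ISRE-linked reporter mRNA in transiently transfected HepG2 cells after a 24 h treatment, detected by fluorescent RT-PCR fragments on capillary electrophoresis and normalised to DMSO.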

Experiment [10] in a line: ATG_M_32_CIS: Attagene CIS-FACTORIAL HepG2 Assay for M32 Transcription Factor (Internal Marker) (AID 2282949).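 Also: background control marker of the multiplexed CIS panel rather than a real target.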 As to conditions: HepG2 Attagene cis-factorial M32 reporter, mRNA; actives raise or lower the signal. The gist of the method:
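HepG2 transfectants (cis-regulated reporter transcription units) dosed 24 h. Reporter mRNA by RT-PCR plus CE, analysed as gain or loss relative to DMSO.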

The nature of experiment [11]: ATG_M_06_CIS: Attagene CIS-FACTORIAL HepG2 Assay for M06 Transcription Factor (Internal Marker) (AID 2282950). Conditions: HepG2 Attagene CIS-FACTORIAL M06 internal marker reporter; actives raise or lower the signal. The method, boiled down: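 Terse: HepG2, transient MRTU transfection (FuGene 6), 24 h dosing; total RNA, oligo(dT) RT, PCR, FAM label, HpaI cut, capillary electrophoresis; bidirectional fit vs DMSO baseline; background-control endpoint.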

Experiment [12] in a line: ATG_MRE_CIS: Attagene CIS-FACTORIAL HepG2 Assay for human Metal Responsive Element (MRE) (AID 2282954). Conditions: HepG2 MRE cis-reporter transcription, Attagene multiplex; actives raise or lower the signal. The gist of the method: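 Endogenous MRE-dependent transcription read as reporter mRNA in transiently transfected human HepG2 cells at 24 h. RNA reverse-transcribed, PCR-amplified, labelled and resolved by capillary electrophoresis; gain or loss relative to DMSO.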

Experiment [13] concerns the target Paired box protein Pax-6 (Homo sapiens) (UniProt P26367). Put plainly: ATG_Pax6_CIS: Attagene CIS-FACTORIAL HepG2 Assay for human Paired Box 6 (PAX6) (AID 2282956). Conditions: HepG2 CIS-FACTORIAL PAX6 reporter transcription, RNA readout; actives raise or lower the signal. The method, boiled down:
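Values derive from bidirectional curve fitting of reporter mRNA signal relative to DMSO. HepG2 cells bearing transfected cis-regulated MRTUs were exposed for 24 h; transcripts were read by RT-PCR and capillary electrophoresis.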

Experiment [14] is described as follows: ATG_PXRE_CIS: Attagene CIS-FACTORIAL HepG2 Assay for human Pregnane X Receptor Element (PXRE) (AID 2282957). As to conditions: HepG2 Attagene CIS-FACTORIAL PXRE reporter, mRNA; actives raise or lower the signal. The gist of the method: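 Read-out: fluorescence of reporter-specific RT-PCR products resolved by capillary electrophoresis, fitted bidirectionally relative to DMSO. Human HepG2 liver cells carried transfected cis-promoter reporter units and were exposed to chemicals for 24 h.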

Experiment [15] deals with Cellular tumor antigen p53 (Homo sapiens) (UniProt P04637). Put plainly: TOX21_p53_BLA_p2_ratio: Tox21 HCT-116 p53 Agonism Beta-lactamase Assay, Ratio, Phase 2 (AID 2283592; active = hit-call score of the fitted dose curve at least 0.9, where 1 is the maximum). The method, boiled down:
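Readout: blue/green (460/530 nm) FRET emission ratio after 2 h CCF4-AM loading at room temperature, excitation 405 nm. HCT116 p53 bla cells, 16 h compound exposure at 37C, 5% CO2; agonist direction fitted against DMSO baseline.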

Experiment [16] in a line: TOX21_p53_BLA_p3_viability: Viability Assessment in the Tox21 HCT-116 p53 Agonism Beta-lactamase Assay, Phase 3 (AID 2283593; active = hit-call score of the fitted dose curve at least 0.9, where 1 is the maximum;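 also: cells exposed to compound for 16 h before reading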). The method, boiled down: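 Cellular ATP was quantified by CellTiter-Glo luminescence, read after 30 min at room temperature. Beforehand, HCT116 cells (4000/well) received compound 5 h post-seeding, 217-fold diluted from DMSO, then incubated 16 h at 37C.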

Experiment [17] in a line: TOX21_p53_BLA_p4_viability: Viability Assessment in the Tox21 HCT-116 p53 Agonism Beta-lactamase Assay, Phase 4 (AID 2283597; active = hit-call score of the fitted dose curve at least 0.9, where 1 is the maximum;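 also: hits lower the luminescence signal meaning cytotoxicity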). The method, boiled down: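 ATP content by CellTiter-Glo luminescence, 30 min RT, read after the beta-lactamase ratio step. Cells: HCT116, 4000/well, compound added after 5 h, exposure 16 h at 37C. Signal loss = reduced viability.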
Experiment [18] has as its target Cellular tumor antigen p53 (Homo sapiens) (UniProt P04637). Nature of the experiment: TOX21_p53_BLA_p5_ratio: Tox21 HCT-116 p53 Agonism Beta-lactamase Assay, Ratio, Phase 5 (AID 2283599; active = hit-call score of the fitted dose curve at least 0.9, where 1 is the maximum). The gist of the method: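 Beta-lactamase reporter ratio (blue 460 nm over green 530 nm, 405 nm excitation) after 2 h CCF4-AM loading, in HCT-116 cells exposed 16 h at 37 C to compounds pinned at 217-fold dilution. Increases relative to DMSO baseline scored.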

A short description of experiment [19]: TOX21_p53_BLA_p5_viability: Viability Assessment in the Tox21 HCT-116 p53 Agonism Beta-lactamase Assay, Phase 5 (AID 2283600; active = hit-call score of the fitted dose curve at least 0.9, where 1 is the maximum). The method, boiled down: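 ATP luminescence (CellTiter-Glo, 30 min, RT) served as the viability read-out, with loss of signal indicating cytotoxicity. Compounds in DMSO were pinned at a 217-fold dilution onto 4000 cells/well and incubated 16 h, 37C.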

Experiment [20] deals with Cellular tumor antigen p53 (Homo sapiens) (UniProt P04637). Put plainly: TOX21_p53_BLA_p4_ratio: Tox21 HCT-116 p53 Agonism Beta-lactamase Assay, Ratio, Phase 4 (AID 2283601; active = hit-call score of the fitted dose curve at least 0.9, where 1 is the maximum). The method, boiled down: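 Signal is the blue/green (460nm/530nm) ratio of cleaved versus uncleaved CCF4-AM substrate, read after 2 h substrate loading. Cells were HCT116 carrying the p53-responsive beta-lactamase reporter, dosed 16 h at 37C, 5% CO2; CellTiter-Glo measured in parallel.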
Cellular tumor antigen p53 (Homo sapiens), sequence (P04637 whole entry, looked up): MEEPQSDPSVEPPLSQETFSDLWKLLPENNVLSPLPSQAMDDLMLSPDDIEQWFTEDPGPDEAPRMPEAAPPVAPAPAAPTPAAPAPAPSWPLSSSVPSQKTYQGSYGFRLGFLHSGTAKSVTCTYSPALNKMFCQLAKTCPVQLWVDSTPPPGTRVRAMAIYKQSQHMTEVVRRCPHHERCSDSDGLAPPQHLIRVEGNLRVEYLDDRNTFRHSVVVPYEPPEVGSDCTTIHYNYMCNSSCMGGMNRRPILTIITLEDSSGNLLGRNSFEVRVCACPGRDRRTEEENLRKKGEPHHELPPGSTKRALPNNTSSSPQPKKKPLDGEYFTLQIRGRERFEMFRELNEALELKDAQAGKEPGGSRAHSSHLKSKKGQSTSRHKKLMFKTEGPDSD

Paired box protein Pax-6 (Homo sapiens), sequence (P26367 whole entry, looked up): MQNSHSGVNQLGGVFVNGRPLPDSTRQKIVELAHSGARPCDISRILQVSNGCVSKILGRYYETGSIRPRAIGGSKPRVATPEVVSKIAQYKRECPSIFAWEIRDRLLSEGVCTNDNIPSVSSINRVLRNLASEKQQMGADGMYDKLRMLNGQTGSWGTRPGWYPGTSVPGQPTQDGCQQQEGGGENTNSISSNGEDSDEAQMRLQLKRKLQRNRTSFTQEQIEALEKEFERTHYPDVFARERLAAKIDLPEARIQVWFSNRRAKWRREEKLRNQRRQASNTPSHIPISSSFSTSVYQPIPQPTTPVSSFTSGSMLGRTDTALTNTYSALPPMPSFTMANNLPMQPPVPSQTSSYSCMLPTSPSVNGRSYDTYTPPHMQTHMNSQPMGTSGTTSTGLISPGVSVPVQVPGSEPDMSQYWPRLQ

For the molecule `C1CN(CCOCCN2CCOCC2)CCO1`, the molecule was called inactive in experiment [1] and in experiment [2].

As for `COc1ccc2ccccc2c1`, the outcome in [3], in experiment [4], in [5], in [6], in [7] and in experiment [8] was inactive. Further, the result in [9], in experiment [10], in experiment [11], in experiment [12], in experiment [13] and in [14] was inactive.

In the case of `CCCCCCCCCCCCSC#N`, the outcome in [15], in experiment [16], in experiment [2] and in [17] was inactive.

One may read the AC50 as the concentration giving half of the maximal activity seen. Consider `CC/C=C/CCO`, for which the outcome in experiment [3], in experiment [4], in experiment [5], in experiment [6], in experiment [7] and in experiment [8] was inactive. The molecule was called inactive in experiment [9], in experiment [10], in experiment [11], in experiment [12], in experiment [13] and in experiment [1]. The outcome in [15], in experiment [2], in [17], in [18], in [19] and in experiment [20] was inactive. Besides, in [14], the AC50 was 40.5 µM (active).

Regarding `Cc1c(C(N)=O)cc([N+](=O)[O-])cc1[N+](=O)[O-]`, the molecule was classed as inactive in experiment [1], in experiment [2], in experiment [17], in [18], in [19] and in experiment [20].

As to `Oc1ccc(Oc2ccccc2)cc1`, the outcome in [3], in [5], in [6], in experiment [7], in experiment [8] and in [9] was inactive. In addition, the molecule was called inactive in experiment [10], in [11], in [13], in experiment [1], in experiment [2] and in [17]. The result in experiment [18] and in [20] was inactive. In addition, the AC50 was 44.9 µM (active) in [4], 79 µM (active) in experiment [12], 26.4 µM (active) in [14] and 45 µM (active) in experiment [15].

For the molecule `CCO[Si](OCC)(OCC)c1ccccc1`, the result in experiment [3], in experiment [4], in [5], in [6], in experiment [7] and in [8] was inactive. Besides, the molecule was called inactive in experiment [9], in [10], in experiment [11], in experiment [12], in [13] and in experiment [1]. For the same molecule, the molecule was classed as inactive in [16], in experiment [2], in [18], in experiment [19] and in experiment [20]. For the same molecule, the AC50 in [14] was 50.9 µM (active).

For the molecule `N#CCN(CC#N)CCN(CC#N)CC#N`, the outcome in [3], in experiment [4], in [5], in [6], in [7] and in experiment [8] was inactive. The call in [9], in [10], in [11], in experiment [12], in experiment [13] and in experiment [14] was inactive. Further, the molecule was classed as inactive in experiment [16] and in experiment [19].
